Compound activity: PubChem, Columbia University Molecular Screening Center
The full list was thinned out, with hits kept by preference.
VCAM1 TNFa pot = enhances TNF alpha induced VCAM1 expression in HUVEC; activation, % at 2 µM; hit rate 0.19% among 93,000; HUVEC TNFa-stimulated VCAM-1 immunofluorescence, high-content imaging; scaled per plate to unstimulated/TNFa-only wells; AID 808;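 active = activation above the screen mean plus 3 SD, with well images confirming the hit on visual review, cut at about 28% in these data, passing the limit was not always enough; inconclusive = activation above that limit but images do not confirm it; inactive = activation not above that limit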;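 also: signal is the number of cytoplasmic VCAM-1 stained grains per positive cell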
VCAM1 pot conf = potentiators of TNFa-induced VCAM1 expression, confirmation, imaging, HUVEC, triplicate retest; shares compounds with VCAM1 TNFa pot; 230 tested, under 10 active; activation, % at 2 µM; AID 1034; HUVEC TNFa-stimulated VCAM-1 immunofluorescence imaging;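 active = activation above 30% in triplicate retests at 2 µM, then confirmed by visual review of the well images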;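 also: scaled per plate between unstimulated and TNFa-stimulated DMSO control wells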
Starred values were filed as active, the others as inactive; ? = inconclusive.

SMILES | VCAM1 TNFa pot | others
CC1(CC(=O)O)C(=O)N=C2C=CC=CN21 (stereo not given) | 8
Cc1ccccc1CSc1nncn1N | -13
O=Nc1c(O)n(Cc2ccc(Cl)cc2Cl)c2ccccc12 | 38
CC1=CC(C)(C)N2C(=O)C3(C(C#N)=C(N)Oc4cc(C)oc(=O)c43)c3cccc1c32 (stereo not given) | 14
Cc1cc(C(=O)COC(=O)CCc2nc3ccccc3s2)c(C)n1C | 0
O=C(COc1cccc(C(F)(F)F)c1)Nc1ccc(S(=O)(=O)N2CCCC2)cc1 | -17
COc1cc(OC)cc(-c2nnc(SCC(=O)N3c4ccccc4Sc4ccccc43)o2)c1 | 6
CCC(=O)Nc1ccccc1C(=O)NC1CCCCC1 | 9
COc1ccc(C(=O)N2CCN(S(=O)(=O)c3ccccc3)CC2)c(OC)c1 | -8
COC(=O)c1ccc(NC(=O)CSCC(=O)OCC(=O)c2ccc(Br)cc2)cc1 | 9
CCOC(=O)CNC(=O)CSc1nc2sc(C)c(C)c2c(=O)n1C | -4
CCCNS(=O)(=O)c1ccc(NC(=O)c2ccccn2)cc1 | -3
Cc1ccc(NC(=O)COC(=O)c2ccn(C)n2)cc1 | ? | VCAM1 pot conf=-18
CC(=O)Nc1c(C(=O)N2CCCCCC2)cnn1-c1ccccc1Cl | -12
COc1ccc(-n2cnnc2SCCC#N)cc1 | ? | VCAM1 pot conf=-8
O=C(CCN1CCc2ccccc21)c1ccc2c(c1)OCCO2 | 67* | VCAM1 pot conf=0
Cc1cccc(-n2c(SCc3cc(=O)n4c(C)cccc4n3)nc3[nH]ncc3c2=O)c1 | 0
O=C(CCCn1c(=O)c2ccccc2n(CC(=O)NCc2ccco2)c1=O)NCc1ccco1 | ? | VCAM1 pot conf=-21
CCOC(=O)c1cnn(-c2cc(C)c3ccccc3n2)c1N | -2
CC(=O)c1ccc(C(C)(C)c2ccc(C(C)=O)s2)s1 | 13
COc1ccc(NC2CC(=O)NC2=O)cc1 (stereo not given) | -6
Cc1cc(C)c2cc(CN(Cc3ccc4c(c3)OCO4)Cc3nnnn3Cc3ccco3)c(=O)[nH]c2c1 | 54* | VCAM1 pot conf=-5
O=C(CCSc1nnc(-c2ccco2)o1)Nc1ccccc1 | 44* | VCAM1 pot conf=-16
CC1=C(C(=O)OC(C)(C)C)C(c2ccco2)C(C#N)=C(N)O1 (stereo not given) | 9
CCOC(=O)Cc1csc(NC(=O)CSc2nc(N)c3c(C)c(C)sc3n2)n1 | 33* | VCAM1 pot conf=-14
SMILES | VCAM1 TNFa pot | others
CCOC(=O)C(NC(=O)c1ccccc1)(Nc1nnc(C)s1)C(F)(F)F (stereo not given) | 17
CCOC(=O)c1cnc2c(-c3ccccc3)cnn2c1N | ? | VCAM1 pot conf=-4
CCCn1nc([N+](=O)[O-])c(C(C#N)c2nc3ccccc3s2)c(Cl)c1=O (stereo not given) | -51
NC(=O)C1CCN(C(=O)CCCCCn2c(=O)[nH]c3ccsc3c2=O)CC1 | ? | VCAM1 pot conf=-7
CCOC(=O)C1=C(c2cccc(F)c2)NC(=S)NC1C (stereo not given) | -6
CCC1(COC(NC(=O)c2cccnc2)(C(F)(F)F)C(F)(F)F)COC1 | 4
CC(C)(C)c1ccc(-c2nnc(SCCC#N)n2C2CCCC2)cc1 | 5
Cc1[nH]n(-c2ccc([N+](=O)[O-])cc2)c(=O)c1C=NCCN1CCN(C(=O)c2cccc(F)c2)CC1 | -6
CSc1cc(C)n(-c2ccccc2)c(=S)c1C(C)=O | 72* | VCAM1 pot conf=-16
CCc1nnc(NC(=O)c2ccc3c(c2)C(=O)N(CC(C)C)C3=O)s1 | -14
N=c1nc(N)nc2n1NC(c1ccc(F)cc1)=CS2 | -55
Cc1c(NC(=O)N(C)C)c(=O)n(-c2ccccc2)n1C | 1
COC(=O)c1c(NC(=S)Nc2ccccc2Cl)sc(C)c1C | 7
Cc1nc(NCc2ccccc2)[nH]c(=O)c1CCC(C)C | ? | VCAM1 pot conf=-16
CCOC(=O)c1nnn(CC(=O)N2N=C(c3cccc4ccccc34)CC2c2ccccc2)c1C(=O)OCC (stereo not given) | -34
O=C1CC(c2ccccc2)CN1S(=O)(=O)c1ccccc1 (stereo not given) | -6
O=C(CC12CC3CC(CC(C3)C1)C2)NCC(=O)N1CCc2ccccc2C1 | 1
CCCCCCc1cc2cc(C(=O)NCc3ccccc3)c(=N)oc2cc1O | 51* | VCAM1 pot conf=-6
CCCN1C(=O)SC(CC(=O)Nc2ccc(C)cc2)C1=O (stereo not given) | 32
CN1C(=O)CC(N2CCN(Cc3ccc(Cl)cc3)CC2)C1=O (stereo not given) | 10
O=C(CCNS(=O)(=O)c1ccc(Cl)cc1)N1CCC2(O)CCCCC2C1 (stereo not given) | -3
Cc1ccc(S(=O)(=O)NCC(c2ccccc2)N2CCN(CCC#N)CC2)cc1 (stereo not given) | -2
CC(C)(C)Nc1nc(NCc2cccnc2)nc(N2CCOCC2)n1 | -14
CCOC(=O)CSc1nc2ccc(C)cc2cc1C#N | -9
CCOC(=O)C1CCN(C(=O)C2CCN(c3nc4ccc(OC)cc4s3)CC2)CC1 | 114* | VCAM1 pot conf=-3
SMILES | VCAM1 TNFa pot | others
CCCCCC1CC(CC(C)C(=O)Nc2nncs2)C(=O)O1 (stereo not given) | 6
CCCCn1c(SCC(=O)c2ccc3c(c2)OCCO3)nnc1-c1ccco1 | -2
COC(=O)[C@H](Cc1ccccc1)NC(=O)N1CCN(Cc2ccccc2)CC1 | -6
O=c1c(C=Nc2ccc(Cl)cc2)c[nH]n1-c1cccc(Cl)n1 | 2
CC1=CC(C)(C)N(C(=O)C(C)N2C(=O)c3ccccc3C2=O)c2ccc(C)cc21 (stereo not given) | -7
O=S(=O)(Cc1cc(Sc2ccc(Cl)cc2)nc(-c2ccccc2)n1)c1ccccc1 | 50* | VCAM1 pot conf=-20
CCOc1ccccc1C1CC(c2ccc(F)cc2)Nc2nc(N)nn21 (stereo not given) | -10
CC(C)(C)N1CC2(c3ccccc3)CN(C(C)(C)C)CC(c3ccccc3)(C1)C2=O | -2
COc1ccccc1N(CC(=O)NCCSc1ccccc1)S(C)(=O)=O | ? | VCAM1 pot conf=-1
C=CCNc1nc(Nc2ccc(OC)cc2)nc(OCC)n1 | -6
COc1ccc(-n2nnnc2SCC(=O)c2cc3ccccc3o2)cc1 | 3
COc1ccc(CNC(=O)CSc2nc(-c3ccccc3)cc(-c3cccs3)c2C#N)cc1 | 0
CCOC(=O)CSc1nc(C2CC2)cc(-c2ccc(F)cc2)c1C#N | -9
COc1cccc(-c2nnn(CC(=O)Nc3cc(OC)c(NC(=O)c4ccco4)cc3OC)n2)c1 | 3
O=C1Nc2ccc(F)cc2C12SCCS2 | -2
O=C(CSc1nnc(-c2ccccc2O)o1)N1CCc2ccccc2C1 | 32* | VCAM1 pot conf=-10
COc1ccc(Br)cc1-c1noc(-c2ccccc2)n1 | 2
O=C(NC(=S)N(Cc1ccccc1)Cc1ccccc1)c1ccccc1F | 4
CCCn1c(SCC(=O)Nc2sc(C)c(C)c2C(=O)OCC)nc2c1c(=O)n(C)c(=O)n2C | 31* | VCAM1 pot conf=-12
CCOC(=O)N1CCC(NC(=O)c2cc(S(=O)(=O)N3CCCC3)cn2C)CC1 | 43* | VCAM1 pot conf=-5
CC(=O)Nc1cc(C(=O)N2CCN(C)CC2)ccc1Sc1ccc(C)cc1 | -8
COc1ccccc1C(=O)NC(C)C(c1cccs1)N1CCN(C)CC1 (stereo not given) | 21
CS(=O)(=O)N1CCCC(C(=O)NCc2ccc(F)cc2Cl)C1 (stereo not given) | -8
NC(=O)C1(N2CCCCC2)CCN(S(=O)(=O)c2cc(Cl)ccc2Cl)CC1 | 6
CCOC(=O)C(O)(CC(=O)c1ccc(OC)cc1)C(F)(F)F (stereo not given) | 5
SMILES | VCAM1 TNFa pot | others
COC(=O)C1=C(C)N(C2CCCC2)C(=O)C1(NC(C)=O)C(F)(F)F (stereo not given) | 14
O=C(N1CCOCC1)N1CCN(S(=O)(=O)N2CCOCC2)CC1 | 22
Cc1cc(C)n(-c2ccc(C(=O)OCC(=O)Nc3ccc(Cl)c(S(=O)(=O)N(C)C)c3)cc2)n1 | 0
CC1OC(Nc2cccc3ccccc23)C(O)C(O)C1O (stereo not given) | ? | VCAM1 pot conf=0
Cc1nnc(Nc2ccc3c(c2)ncn3C)c2ccccc12 | -4
O=C1c2ccccc2-c2nc3ccccc3nc21 | 2
O=C1C2C3C=CC(C3)C2C(=O)N1CCN1CCN(S(=O)(=O)c2ccc3ccccc3c2)CC1 (stereo not given) | -6
